# Test results published in PubChem BioAssay AID485270 (The Scripps Research Institute Molecular Screening Center, 2010).
# Several values for one entry are separate records, joined by “and”; a condition that tells them apart may be missing. Identical values can stand only once. Screen size: about 330,000 compounds; about 5,800 (1.8%) were called active. For the sample, actives were picked, then their nearest neighbours and some compounds at random. A number with no mark means an inactive call. Cut-off read from the data, not from the text of the source: active = inhibition mostly above about 38% (no sharp cut-off); inactive = mostly below about 40%.
# Molecular target: Orexin/Hypocretin receptor type 1 (Homo sapiens) (UniProt O43613)
# Assay: blocks the human orexin 1 receptor (AID 485270);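 note: 0% = agonist challenge alone and 100% = reference antagonist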
# Conditions: OX1R-expressing cells, FRET antagonist read-out; at 6.6 µM; active compounds read high
# Chain of Orexin/Hypocretin receptor type 1 (Homo sapiens) (O43613 whole entry, looked up): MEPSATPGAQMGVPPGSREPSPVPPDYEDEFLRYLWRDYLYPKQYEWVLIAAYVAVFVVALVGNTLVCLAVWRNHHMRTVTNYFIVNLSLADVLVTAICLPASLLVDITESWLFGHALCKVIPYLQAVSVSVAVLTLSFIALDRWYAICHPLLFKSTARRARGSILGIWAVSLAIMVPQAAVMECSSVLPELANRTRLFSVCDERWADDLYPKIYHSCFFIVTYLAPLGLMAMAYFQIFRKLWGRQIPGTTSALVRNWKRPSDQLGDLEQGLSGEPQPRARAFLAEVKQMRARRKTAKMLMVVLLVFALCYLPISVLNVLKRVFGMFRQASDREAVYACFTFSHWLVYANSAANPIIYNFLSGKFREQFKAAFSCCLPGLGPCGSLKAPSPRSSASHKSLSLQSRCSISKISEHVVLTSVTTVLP
row,SMILES,inhibition
1,CC[n+]1cc(C)ccc1/C=C/c1ccc(N(C)C)cc1,52.2% (active)
2,Nc1nc(COC(=O)CCC(=O)c2ccc(Cl)cc2)nc(Nc2ccccc2)n1,37.4% (active)
3,Cc1cc(C(=O)OCC(=O)N2C(C)CCCC2C)c2ccccc2n1 (configuration not stated),10.9%
4,COc1ccc(C(=O)c2c(C)oc3cc([N+](=O)[O-])c(O)c([N+](=O)[O-])c23)cc1,30.6%
5,O=C(CSc1nccn1-c1cccc(F)c1)NC1CCCC1,1.88%
6,CCCOc1ccc(Cc2c(O)nc(SC)[nH]c2=O)cc1C,11.5%
7,Cc1ccc(S(=O)(=O)N2CCN(C(=O)COC(=O)CNC(=O)c3ccc(C(C)(C)C)cc3)CC2)c(C)c1,1.85%
8,COc1cc(C=NNC(=O)c2cccnc2)ccc1OC(=O)c1ccccc1F,8.6%
9,CN(C(=O)CSc1nnnn1-c1ccccc1)C1CCCCC1,9.05%
10,O=C(COC(=O)CN1C(=O)C2CCCCC2C1=O)Nc1ccc(F)c(F)c1F (configuration not stated),0.98%
11,Cc1ccc(C(=O)C[n+]2cc(-c3ccccc3)n3c2CCCCC3)cc1,9.82% and 16.5%
12,O=C(Nc1cccc(NC(=O)c2cccc(F)c2)c1)c1ccccc1,16.8%
13,CC(=O)NC(CC(=O)Nc1ccc(S(=O)(=O)N2CCOCC2)cc1)c1ccccc1 (configuration not stated),6.07%
14,COc1ccc(C(CNC(=O)c2cccc(S(=O)(=O)Nc3ccccc3Cl)c2)N2CCOCC2)cc1 (configuration not stated),34.6% (active)
15,O=C(c1ccco1)N1CCN(C(=O)C2c3ccccc3Oc3ccccc32)CC1,-0.85%
16,Cc1nnsc1C(=O)N/N=C/c1ccccc1Cl,3.68%
17,COc1ccc2sc(-c3ccc(S(C)(=O)=O)cc3)c(C#Cc3cncn3C)c2c1,6.52%
18,C[n+]1ccccc1C1CCCC/C1=N\Nc1ccc([N+](=O)[O-])cc1[N+](=O)[O-] (configuration not stated),93.3% (active)
19,COC(=O)c1ccc(NC(=O)c2cc3c(CO)cnc(C)c3oc2=Nc2cccc(C(N)=O)c2)cc1,7.42%

row,SMILES,inhibition
1,CCN1CCN(c2c(Cl)cccc2NC(=O)c2ccc(Br)o2)CC1,14.6%
2,COCCn1c(C)cc(C(=O)CN2c3cccc4cccc(c34)S2(=O)=O)c1C,24.1%
3,S=c1[nH]nc(-c2cc(-c3ccccc3)n[nH]2)n1/N=C/c1c2ccccc2cc2ccccc12,117% (active)
4,Cn1nnnc1SCC(=O)Nc1nc2ccccc2s1,14.3%
5,CCCS(=O)(=O)N1CCC(CCOc2ccccc2)(C(=O)OCC)CC1,17.7%
6,O=C(C1CCC1)N1CCN(S(=O)(=O)c2ccc([N+](=O)[O-])cc2)CC1,43.9% (active)
7,C=CCC[C@H](Cc1ccc(F)cc1)C(=O)OC[C@H](C)NC(=O)[C@H](CC=C)CC(=O)N(CCO)Cc1ccccc1,17.6%
8,COc1cc(/C=N\Nc2nc(-c3cccs3)c(NC(C)=O)s2)ccc1O,8.13%
9,CN(CCC1CCOCC1)Cc1cn[nH]c1-c1ccc(-c2ccccc2)cc1,7.23%
10,O=C1c2ccccc2C(=O)N1c1cccc2ccccc12,17%
11,O=C(NCCN1CCOCC1)c1cc(-c2cccs2)nc2ccccc12,18.8%
12,c1ccc2c(CCN3CCNC[C@H]3Cc3cccc4ccccc34)cccc2c1,3.65%
13,CCCN(CC1CC1)C(=O)COC(=O)c1ccc(C)cc1O,10.6%
14,Cc1nc2nc(SCC(=O)Nc3cccc(F)c3)[nH]c2cc1Br,57.5% (active)
15,C[C@H](CO)N1C[C@H](C)[C@@H](CN(C)S(=O)(=O)c2ccc(F)cc2)Oc2c(NC(=O)Nc3ccccc3)cccc2C1=O,3.72%
16,O=c1[nH]c(-c2cccs2)nc2ccccc12,42.7%
17,Cc1ccc2c(c1)c1ncnc(N3CCc4ccccc4C3)c1n2C,74.4% (active)
18,COc1cc2c(-c3ccc4c(c3)OCO4)c(-c3ccsc3)oc(=O)c2cc1OC,16.2%
19,CN(CC(=O)Nc1ccc(OC(F)F)cc1)S(=O)(=O)/C=C/c1ccccc1,6.62%

row,SMILES,inhibition
1,COc1ccc(CC(=O)N[C@@H](CCSC)c2nc3ccccc3[nH]2)cc1,33.1%
2,O=C(NCCCN1CCOCC1)c1ccc([N+](=O)[O-])cc1[N+](=O)[O-],70.3% (active)
3,C[C@@H]1CN([C@@H](C)CO)C(=O)c2cccc(NS(=O)(=O)c3ccc(F)cc3)c2O[C@H]1CN(C)C(=O)NC1CCCCC1,11.9%
4,c1ccc(-c2nc(NCc3ccco3)c3ccccc3n2)cc1,81.6% (active)
5,Cc1ccc([C@@H]2CC=C(C(=O)O)[C@H](c3cccc(Cl)c3)N2S(=O)(=O)c2ccc(C)cc2)cc1,82.9% (active)
6,COc1cc(OC)cc(-c2c(C#Cc3ccsc3)c3cc(-c4ccc(OC)cc4F)ccc3n2C)c1,9.29%
7,CC[C@@H](C)[C@@H]1CN([C@@H](C)CN2CCC[C@H]2CN2C(N)=NC[C@H]2C(C)C)C(=N)N1CCc1ccc(Cl)c(Cl)c1,-3.86%
8,Cc1ccccc1NC(=O)CSC(=O)c1ccccc1,3.63%
9,CCN(C(=O)CSc1nnnn1-c1ccc(OC)cc1)C1CCS(=O)(=O)C1 (configuration not stated),8.67%
10,CC(=O)C(CC(=O)N1CCCC1)C(=O)Nc1ccc(Cl)cc1 (configuration not stated),-2.02%
11,CN1C(=O)/C(=N/OC(=O)c2ccccc2Br)c2ccccc21,14%
12,CCN(C(=O)COC(=O)CCC(=O)c1cccs1)C1CCCCC1,3.19%
13,Cc1ccc(-c2noc(CSc3nnc(-c4ccccc4)n3C)n2)cc1,14.3%
14,COc1ccc2[nH]c3c(c2c1)CCN1C(=O)C(CC(=O)NCCCN(C)C)C[C@H](C(=O)N2CCOCC2)[C@@]31CCC1CCCC1 (some centres not stated),-1.98%
15,COC(=O)Cn1c2ccc(C)cc2c2nc(C)sc21,11.6%
16,Cc1ccccc1NCC(=O)N/N=C\c1ccc([N+](=O)[O-])s1,20.9%
17,O=C1c2cccc3cccc(c23)C(=O)N1CCCCCc1n[nH]c(=S)o1,47.3%
18,CN(CC(=O)NCCc1ccc(S(N)(=O)=O)cc1)CC(=O)Nc1ccc(Cl)cc1,3.5%
19,O=C(CSc1nnc(-c2ccncc2)o1)Nc1cccc(Cl)c1,4.25%
